From the supplement of paper PMC11732987, “Enantioselective OTUD7B fragment discovery through chemoproteomics screening and high-throughput optimisation” (Communications Chemistry, 2025)

Legend:
Test in all cases: log2 ratio of Biotin-Ahx-Ub-VS probe labelling (fragment/DMSO); higher = less target engagement (more negative = stronger competition), active = hit call of the paper (q ≤ 0.05, log2 ratio ≤ -1)
Details in all cases: compound concentration: 200 uM; treatment time: 3 h
[1] = molecular target: USP34 (UniProt Q70CQ2)
Chain of USP34 (Q70CQ2 whole entry, the tested form may be a part): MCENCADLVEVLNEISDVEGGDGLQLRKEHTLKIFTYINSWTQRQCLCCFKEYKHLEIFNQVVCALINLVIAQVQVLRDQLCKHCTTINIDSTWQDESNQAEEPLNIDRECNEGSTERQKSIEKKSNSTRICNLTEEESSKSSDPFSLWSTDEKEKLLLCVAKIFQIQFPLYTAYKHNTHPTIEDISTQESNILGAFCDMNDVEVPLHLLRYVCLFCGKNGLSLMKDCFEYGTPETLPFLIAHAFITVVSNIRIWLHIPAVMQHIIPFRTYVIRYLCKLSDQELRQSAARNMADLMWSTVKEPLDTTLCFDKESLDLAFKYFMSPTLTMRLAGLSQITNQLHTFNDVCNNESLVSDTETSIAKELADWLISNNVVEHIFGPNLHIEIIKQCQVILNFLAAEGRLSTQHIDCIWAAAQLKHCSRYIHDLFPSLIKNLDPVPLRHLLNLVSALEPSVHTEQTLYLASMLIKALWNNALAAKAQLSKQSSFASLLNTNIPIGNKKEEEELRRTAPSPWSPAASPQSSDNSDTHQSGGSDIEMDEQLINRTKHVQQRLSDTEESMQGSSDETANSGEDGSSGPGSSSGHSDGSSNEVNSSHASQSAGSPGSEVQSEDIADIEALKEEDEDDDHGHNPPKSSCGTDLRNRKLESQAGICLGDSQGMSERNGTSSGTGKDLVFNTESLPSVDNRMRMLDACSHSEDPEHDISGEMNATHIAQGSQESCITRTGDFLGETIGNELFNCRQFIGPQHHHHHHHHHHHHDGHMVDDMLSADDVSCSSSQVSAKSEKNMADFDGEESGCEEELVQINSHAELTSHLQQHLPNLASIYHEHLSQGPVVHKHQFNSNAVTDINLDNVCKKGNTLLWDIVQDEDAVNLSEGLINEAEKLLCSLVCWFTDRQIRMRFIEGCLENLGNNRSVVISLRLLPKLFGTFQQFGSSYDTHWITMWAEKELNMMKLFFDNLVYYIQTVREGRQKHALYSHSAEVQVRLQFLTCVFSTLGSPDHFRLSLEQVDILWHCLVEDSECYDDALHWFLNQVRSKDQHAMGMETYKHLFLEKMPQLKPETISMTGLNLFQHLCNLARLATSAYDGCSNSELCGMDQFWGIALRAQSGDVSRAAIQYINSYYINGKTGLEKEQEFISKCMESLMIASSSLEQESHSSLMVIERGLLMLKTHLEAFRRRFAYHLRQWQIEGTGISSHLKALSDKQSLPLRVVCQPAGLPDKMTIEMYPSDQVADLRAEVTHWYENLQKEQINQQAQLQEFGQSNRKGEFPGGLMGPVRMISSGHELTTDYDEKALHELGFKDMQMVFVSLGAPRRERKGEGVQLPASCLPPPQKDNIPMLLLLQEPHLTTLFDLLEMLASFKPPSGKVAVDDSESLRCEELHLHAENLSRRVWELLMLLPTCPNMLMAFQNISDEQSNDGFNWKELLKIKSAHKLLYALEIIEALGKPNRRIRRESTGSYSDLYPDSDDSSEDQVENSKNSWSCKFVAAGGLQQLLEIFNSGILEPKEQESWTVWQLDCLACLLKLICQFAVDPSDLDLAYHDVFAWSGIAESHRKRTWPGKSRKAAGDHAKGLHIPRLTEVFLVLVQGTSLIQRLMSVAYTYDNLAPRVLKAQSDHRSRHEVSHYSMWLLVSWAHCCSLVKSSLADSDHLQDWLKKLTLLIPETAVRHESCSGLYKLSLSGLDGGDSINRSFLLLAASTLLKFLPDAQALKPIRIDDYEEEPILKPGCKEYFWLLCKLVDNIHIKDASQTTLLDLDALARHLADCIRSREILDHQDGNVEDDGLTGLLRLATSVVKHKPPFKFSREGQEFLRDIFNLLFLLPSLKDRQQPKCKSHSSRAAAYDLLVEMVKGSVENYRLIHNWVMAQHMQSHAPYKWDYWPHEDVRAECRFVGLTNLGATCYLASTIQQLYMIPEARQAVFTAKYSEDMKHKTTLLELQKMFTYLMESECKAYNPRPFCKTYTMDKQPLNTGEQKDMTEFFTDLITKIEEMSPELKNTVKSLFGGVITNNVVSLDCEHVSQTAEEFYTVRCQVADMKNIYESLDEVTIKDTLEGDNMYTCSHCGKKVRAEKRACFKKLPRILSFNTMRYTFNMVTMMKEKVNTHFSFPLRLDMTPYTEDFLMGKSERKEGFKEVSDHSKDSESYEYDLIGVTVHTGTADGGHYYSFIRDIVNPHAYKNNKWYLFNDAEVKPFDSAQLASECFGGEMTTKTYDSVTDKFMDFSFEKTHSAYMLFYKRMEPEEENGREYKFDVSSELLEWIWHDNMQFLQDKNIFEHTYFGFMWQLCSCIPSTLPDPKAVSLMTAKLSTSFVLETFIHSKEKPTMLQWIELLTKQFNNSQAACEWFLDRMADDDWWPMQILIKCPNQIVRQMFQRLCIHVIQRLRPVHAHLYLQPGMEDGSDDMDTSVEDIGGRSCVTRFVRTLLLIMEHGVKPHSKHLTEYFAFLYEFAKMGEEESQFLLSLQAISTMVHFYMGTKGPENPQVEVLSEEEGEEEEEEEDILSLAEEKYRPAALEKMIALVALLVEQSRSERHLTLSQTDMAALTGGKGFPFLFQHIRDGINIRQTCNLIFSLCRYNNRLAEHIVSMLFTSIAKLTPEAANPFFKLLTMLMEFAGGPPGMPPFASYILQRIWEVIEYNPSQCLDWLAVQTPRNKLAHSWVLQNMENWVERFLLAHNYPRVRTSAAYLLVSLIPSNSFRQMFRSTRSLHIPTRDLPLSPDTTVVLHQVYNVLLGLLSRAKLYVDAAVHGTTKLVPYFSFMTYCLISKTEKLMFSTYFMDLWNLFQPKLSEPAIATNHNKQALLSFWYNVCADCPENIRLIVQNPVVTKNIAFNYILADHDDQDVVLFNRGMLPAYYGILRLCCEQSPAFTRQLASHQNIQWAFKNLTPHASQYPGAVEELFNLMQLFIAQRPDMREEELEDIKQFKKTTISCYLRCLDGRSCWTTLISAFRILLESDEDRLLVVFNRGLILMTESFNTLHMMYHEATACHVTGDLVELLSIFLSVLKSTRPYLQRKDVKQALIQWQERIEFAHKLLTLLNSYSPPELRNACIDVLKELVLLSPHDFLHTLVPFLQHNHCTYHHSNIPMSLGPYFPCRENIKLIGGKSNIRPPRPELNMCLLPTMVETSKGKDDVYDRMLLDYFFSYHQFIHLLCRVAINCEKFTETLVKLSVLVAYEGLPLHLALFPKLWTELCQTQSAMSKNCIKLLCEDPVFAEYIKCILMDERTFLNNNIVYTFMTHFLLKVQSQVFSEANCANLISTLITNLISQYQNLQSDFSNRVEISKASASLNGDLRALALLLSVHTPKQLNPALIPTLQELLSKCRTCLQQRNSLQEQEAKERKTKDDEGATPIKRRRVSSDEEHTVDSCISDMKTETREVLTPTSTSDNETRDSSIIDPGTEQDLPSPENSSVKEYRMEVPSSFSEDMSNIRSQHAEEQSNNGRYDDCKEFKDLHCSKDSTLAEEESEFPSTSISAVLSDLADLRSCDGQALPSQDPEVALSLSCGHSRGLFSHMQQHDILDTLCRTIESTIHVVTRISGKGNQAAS
How it was run: (§1)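 Fragment (200 µM) or vehicle was incubated for 3 h with triplicate HEK293T lysate samples of 495 µg, which were then treated with Biotin-Ahx-Ub-VS at 0.5 µM final for 1 h. Labelled DUBs were enriched on NeutrAvidin, digested with LysC and trypsin, and analysed by diaPASEF LC-MS/MS. Values are average log2 fragment/vehicle ratios from an unpaired t-test on global-median-normalised Spectronaut label-free quantities, using proteins with ≥2 unique peptides.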

[2] = molecular target: T1, USP36 (UniProt Q9P275)
T1 sequence (whole entry): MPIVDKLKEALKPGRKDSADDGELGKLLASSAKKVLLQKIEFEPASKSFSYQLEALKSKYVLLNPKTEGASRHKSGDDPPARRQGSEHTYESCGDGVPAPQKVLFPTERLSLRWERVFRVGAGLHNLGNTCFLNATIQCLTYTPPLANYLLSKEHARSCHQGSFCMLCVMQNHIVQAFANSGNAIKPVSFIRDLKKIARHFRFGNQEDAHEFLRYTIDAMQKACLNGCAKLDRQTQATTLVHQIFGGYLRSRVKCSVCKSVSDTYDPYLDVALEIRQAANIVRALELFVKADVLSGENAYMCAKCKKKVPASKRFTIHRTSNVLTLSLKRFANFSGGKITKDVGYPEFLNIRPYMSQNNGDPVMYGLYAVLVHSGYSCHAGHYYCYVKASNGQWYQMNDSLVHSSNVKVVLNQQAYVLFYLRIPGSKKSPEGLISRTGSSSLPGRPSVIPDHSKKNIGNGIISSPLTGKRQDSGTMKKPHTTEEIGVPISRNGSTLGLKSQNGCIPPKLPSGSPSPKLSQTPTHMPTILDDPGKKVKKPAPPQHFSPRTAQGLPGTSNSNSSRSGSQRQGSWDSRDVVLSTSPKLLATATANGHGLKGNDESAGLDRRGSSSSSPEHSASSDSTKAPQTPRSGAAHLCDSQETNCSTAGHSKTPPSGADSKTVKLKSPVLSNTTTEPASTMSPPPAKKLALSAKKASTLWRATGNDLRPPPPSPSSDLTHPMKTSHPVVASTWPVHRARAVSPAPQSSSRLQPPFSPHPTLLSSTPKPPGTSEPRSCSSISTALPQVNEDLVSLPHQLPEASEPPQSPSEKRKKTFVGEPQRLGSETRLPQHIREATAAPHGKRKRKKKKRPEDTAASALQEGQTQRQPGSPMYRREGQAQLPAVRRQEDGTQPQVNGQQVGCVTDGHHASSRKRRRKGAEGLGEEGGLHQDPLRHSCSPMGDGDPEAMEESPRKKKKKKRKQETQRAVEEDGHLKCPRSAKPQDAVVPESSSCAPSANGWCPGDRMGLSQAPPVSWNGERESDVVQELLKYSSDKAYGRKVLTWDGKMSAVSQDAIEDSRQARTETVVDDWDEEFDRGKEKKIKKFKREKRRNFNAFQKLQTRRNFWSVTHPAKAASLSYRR
How it was run: as §1

[3] = molecular target: T2, USP38 (UniProt Q8NB14)
T2 sequence (whole entry): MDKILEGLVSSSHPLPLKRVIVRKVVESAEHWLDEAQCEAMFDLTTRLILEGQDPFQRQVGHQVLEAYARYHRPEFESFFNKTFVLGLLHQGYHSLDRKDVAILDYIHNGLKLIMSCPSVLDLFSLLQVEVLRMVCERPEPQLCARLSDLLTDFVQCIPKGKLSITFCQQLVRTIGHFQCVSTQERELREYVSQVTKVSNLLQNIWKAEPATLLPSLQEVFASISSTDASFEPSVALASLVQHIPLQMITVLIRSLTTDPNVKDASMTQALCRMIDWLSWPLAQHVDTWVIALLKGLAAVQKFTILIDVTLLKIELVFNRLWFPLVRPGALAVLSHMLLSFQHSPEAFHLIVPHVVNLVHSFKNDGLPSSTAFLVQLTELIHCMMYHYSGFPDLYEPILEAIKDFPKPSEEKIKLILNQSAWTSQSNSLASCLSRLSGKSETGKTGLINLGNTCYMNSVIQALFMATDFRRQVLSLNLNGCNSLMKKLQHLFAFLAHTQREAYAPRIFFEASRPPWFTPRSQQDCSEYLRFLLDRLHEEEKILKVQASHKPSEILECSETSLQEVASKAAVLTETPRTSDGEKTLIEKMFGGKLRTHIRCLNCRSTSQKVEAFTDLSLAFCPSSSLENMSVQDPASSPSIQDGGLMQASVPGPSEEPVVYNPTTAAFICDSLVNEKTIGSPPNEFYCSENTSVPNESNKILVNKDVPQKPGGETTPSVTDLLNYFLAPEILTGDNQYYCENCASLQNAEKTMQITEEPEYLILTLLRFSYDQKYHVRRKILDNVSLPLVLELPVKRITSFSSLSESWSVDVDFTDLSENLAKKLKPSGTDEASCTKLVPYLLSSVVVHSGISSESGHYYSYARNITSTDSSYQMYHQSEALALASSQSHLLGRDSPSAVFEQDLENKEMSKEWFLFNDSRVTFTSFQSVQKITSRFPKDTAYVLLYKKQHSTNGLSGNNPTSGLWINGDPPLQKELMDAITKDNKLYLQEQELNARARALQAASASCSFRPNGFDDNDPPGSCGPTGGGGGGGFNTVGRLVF
How it was run: as §1

[4] = molecular target: T3, USP39 (UniProt Q53GS9)
T3 sequence (whole entry): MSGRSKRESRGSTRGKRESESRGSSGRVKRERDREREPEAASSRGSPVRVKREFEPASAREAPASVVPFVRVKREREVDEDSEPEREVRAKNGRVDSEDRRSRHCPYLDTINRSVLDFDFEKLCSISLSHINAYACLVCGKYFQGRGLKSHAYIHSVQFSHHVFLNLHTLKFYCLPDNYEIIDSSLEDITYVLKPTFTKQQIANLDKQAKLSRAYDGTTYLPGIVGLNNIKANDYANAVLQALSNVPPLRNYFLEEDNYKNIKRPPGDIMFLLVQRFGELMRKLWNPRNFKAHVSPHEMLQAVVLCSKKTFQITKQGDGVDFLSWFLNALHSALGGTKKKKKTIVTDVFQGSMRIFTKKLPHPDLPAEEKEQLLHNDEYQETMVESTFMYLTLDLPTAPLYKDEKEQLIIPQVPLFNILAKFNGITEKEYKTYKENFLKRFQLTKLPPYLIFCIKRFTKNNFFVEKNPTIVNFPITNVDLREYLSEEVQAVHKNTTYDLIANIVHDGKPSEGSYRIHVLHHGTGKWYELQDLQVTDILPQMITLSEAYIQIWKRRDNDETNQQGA
How it was run: as §1

[5] = molecular target: T4, USP4 (UniProt Q13107)
T4 sequence (whole entry): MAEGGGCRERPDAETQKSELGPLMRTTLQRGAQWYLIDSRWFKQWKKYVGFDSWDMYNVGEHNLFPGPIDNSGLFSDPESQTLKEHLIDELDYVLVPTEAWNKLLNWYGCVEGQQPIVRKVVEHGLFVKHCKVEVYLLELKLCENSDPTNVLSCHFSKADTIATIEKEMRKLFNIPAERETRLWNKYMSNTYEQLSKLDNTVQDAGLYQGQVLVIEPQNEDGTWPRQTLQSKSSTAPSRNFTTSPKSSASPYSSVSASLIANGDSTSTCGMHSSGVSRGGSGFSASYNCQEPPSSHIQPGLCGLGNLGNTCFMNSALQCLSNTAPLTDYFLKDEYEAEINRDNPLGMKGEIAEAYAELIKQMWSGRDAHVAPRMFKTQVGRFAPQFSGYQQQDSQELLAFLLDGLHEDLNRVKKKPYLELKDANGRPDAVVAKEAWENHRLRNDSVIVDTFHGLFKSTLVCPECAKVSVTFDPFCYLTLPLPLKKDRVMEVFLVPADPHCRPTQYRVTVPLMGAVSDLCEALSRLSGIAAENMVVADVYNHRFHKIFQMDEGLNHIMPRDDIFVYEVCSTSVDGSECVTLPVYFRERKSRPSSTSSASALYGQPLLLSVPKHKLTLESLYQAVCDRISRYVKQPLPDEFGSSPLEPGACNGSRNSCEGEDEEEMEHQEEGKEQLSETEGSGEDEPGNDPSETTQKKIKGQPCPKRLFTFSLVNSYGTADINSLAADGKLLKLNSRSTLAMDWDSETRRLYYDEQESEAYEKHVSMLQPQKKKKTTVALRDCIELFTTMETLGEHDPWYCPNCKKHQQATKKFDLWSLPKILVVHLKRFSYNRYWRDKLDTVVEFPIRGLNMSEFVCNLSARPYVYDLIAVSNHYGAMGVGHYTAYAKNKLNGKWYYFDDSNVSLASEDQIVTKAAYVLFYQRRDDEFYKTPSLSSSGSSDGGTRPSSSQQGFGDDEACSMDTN
How it was run: as §1

Measured: log2 ratio of Biotin-Ahx-Ub-VS probe labelling

Cc1c(NC(=O)CCl)c(=O)n(-c2ccccc2)n1C
inactive: [1] -0.0386 | [2] -0.0835 | [3] -0.177 | [4] -0.16 | [5] 0.0206
